The text below walks through data of publication PMC7862700, “An all-to-all approach to the identification of sequence-specific readers for epigenetic DNA modifications on cytosine”.

What all share (assay): DAPPL (digital affinity profiling via proximity ligation, sequencing); 10 mM Tris-HCl pH 7.5, 50 mM NaCl, 1 mM DTT, 4% glycerol, room temperature, 30 min; GST-TFs on glutathione beads, 16-mer random dsDNA library, 0.1% formaldehyde crosslink after washing; high values mean tight binding
One assay deals with T1, FEV (Homo sapiens, UniProt Q99581 1-238).
T1 sequence: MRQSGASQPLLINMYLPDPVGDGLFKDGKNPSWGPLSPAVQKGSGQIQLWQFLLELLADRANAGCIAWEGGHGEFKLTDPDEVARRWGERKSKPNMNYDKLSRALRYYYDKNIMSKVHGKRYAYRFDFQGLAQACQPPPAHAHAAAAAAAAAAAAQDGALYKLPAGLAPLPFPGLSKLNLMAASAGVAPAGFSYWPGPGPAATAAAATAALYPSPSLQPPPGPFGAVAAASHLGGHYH
The conditions noted are these: protein: recombinant; tags: N-terminal GST; dsDNA, one strand shown. An outline of the steps: (§1)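 Beads coated with glutathione captured GST-fused human transcription factors that had been expressed in yeast, and the factors were then given DNA barcodes and pooled with a tag-only sample. The pools were incubated with 200 nmole of a random double-stranded 16-mer DNA library in Tris/NaCl/DTT/glycerol buffer for 30 min at room temperature, washed, crosslinked with 0.1% formaldehyde and proximity-ligated with BsaI/T4 ligase at 37 °C for 1 h. PCR amplification and Illumina NextSeq500 sequencing came last. Binding signal is each hexamer's read frequency for a factor divided by its frequency for the tag-only sample.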

The next assay has as its target ETV5 (Homo sapiens, UniProt P41161 1-510). To be noted: protein: recombinant; tags: N-terminal GST; dsDNA, one strand shown. The method in brief: as §1
For a further assay, the target named is HSF1 (Homo sapiens, UniProt Q00613 1-529). To be noted: protein: recombinant; tags: N-terminal GST; chain copies: 3; dsDNA, one strand shown. An outline of the steps:
as §1

The next assay concerns the target T2, SPIC (Homo sapiens, UniProt Q8N5J4 1-248).
T2 sequence: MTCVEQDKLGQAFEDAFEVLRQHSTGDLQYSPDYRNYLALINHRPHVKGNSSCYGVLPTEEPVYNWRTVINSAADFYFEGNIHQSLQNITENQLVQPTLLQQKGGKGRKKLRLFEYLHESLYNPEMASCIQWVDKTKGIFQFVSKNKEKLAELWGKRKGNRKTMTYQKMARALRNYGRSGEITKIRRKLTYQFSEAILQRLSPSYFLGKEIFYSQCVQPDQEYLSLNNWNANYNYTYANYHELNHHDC
The conditions noted are these: protein: recombinant; tags: N-terminal GST; dsDNA, one strand shown. An outline of the steps:
as §1

A further assay concerns the target ELF4 (Homo sapiens, UniProt Q99607 1-663). The conditions noted are these: protein: recombinant; tags: N-terminal GST; dsDNA, one strand shown. An outline of the steps: as §1
The next assay deals with T3, ELK4 (Homo sapiens, UniProt P28324-2 1-405).
T3 sequence: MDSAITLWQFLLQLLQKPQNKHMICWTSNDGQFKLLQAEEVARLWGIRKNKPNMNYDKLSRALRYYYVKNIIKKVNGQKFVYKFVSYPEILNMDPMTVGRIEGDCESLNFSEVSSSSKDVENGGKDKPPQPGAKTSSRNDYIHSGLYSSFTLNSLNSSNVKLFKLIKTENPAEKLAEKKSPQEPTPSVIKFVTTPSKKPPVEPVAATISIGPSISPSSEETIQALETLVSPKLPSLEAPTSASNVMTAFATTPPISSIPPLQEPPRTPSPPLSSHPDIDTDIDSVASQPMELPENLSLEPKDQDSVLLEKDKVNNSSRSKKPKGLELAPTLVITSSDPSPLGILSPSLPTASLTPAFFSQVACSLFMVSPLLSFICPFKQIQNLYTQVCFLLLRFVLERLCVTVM
The conditions noted are these: protein: recombinant; tags: N-terminal GST; dsDNA, one strand shown. The method in brief: as §1

For the next assay, the target named is T4, ETV2 (Homo sapiens, UniProt O00321 1-342).
T4 sequence: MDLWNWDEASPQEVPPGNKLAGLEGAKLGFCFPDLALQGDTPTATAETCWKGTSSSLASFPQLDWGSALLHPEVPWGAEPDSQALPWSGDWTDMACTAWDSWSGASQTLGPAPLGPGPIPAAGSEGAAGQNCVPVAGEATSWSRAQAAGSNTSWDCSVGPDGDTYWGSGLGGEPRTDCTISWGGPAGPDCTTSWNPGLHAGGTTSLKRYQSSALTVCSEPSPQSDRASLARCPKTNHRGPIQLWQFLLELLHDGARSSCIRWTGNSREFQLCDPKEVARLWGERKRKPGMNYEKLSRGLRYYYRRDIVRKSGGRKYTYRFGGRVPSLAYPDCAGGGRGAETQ
To be noted: protein: recombinant; tags: N-terminal GST; dsDNA, one strand shown. An outline of the steps:
as §1

Another assay addresses T5, ELF3 (Homo sapiens, UniProt P78545 1-371).
T5 sequence: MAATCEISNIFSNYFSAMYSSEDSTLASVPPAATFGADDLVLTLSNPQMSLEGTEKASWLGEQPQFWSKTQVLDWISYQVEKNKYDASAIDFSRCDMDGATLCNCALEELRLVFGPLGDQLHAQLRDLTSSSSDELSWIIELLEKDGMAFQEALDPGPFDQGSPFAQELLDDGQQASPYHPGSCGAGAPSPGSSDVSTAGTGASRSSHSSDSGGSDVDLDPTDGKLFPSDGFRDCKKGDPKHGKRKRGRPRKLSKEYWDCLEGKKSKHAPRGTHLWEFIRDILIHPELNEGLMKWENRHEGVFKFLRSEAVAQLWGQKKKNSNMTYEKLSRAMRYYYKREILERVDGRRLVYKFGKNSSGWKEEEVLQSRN
The conditions noted are these: protein: recombinant; tags: N-terminal GST; dsDNA, one strand shown. An outline of the steps: as §1

The next assay deals with CRX (Homo sapiens, UniProt O43186 1-299). The conditions noted are these: protein: recombinant; tags: N-terminal GST; dsDNA, one strand shown. The method in brief: as §1
The next assay addresses ETV1 (Homo sapiens, UniProt P50549 1-477). To be noted: protein: recombinant; tags: N-terminal GST; dsDNA, one strand shown. An outline of the steps:
as §1

Chain of ETV1 (P50549 whole entry): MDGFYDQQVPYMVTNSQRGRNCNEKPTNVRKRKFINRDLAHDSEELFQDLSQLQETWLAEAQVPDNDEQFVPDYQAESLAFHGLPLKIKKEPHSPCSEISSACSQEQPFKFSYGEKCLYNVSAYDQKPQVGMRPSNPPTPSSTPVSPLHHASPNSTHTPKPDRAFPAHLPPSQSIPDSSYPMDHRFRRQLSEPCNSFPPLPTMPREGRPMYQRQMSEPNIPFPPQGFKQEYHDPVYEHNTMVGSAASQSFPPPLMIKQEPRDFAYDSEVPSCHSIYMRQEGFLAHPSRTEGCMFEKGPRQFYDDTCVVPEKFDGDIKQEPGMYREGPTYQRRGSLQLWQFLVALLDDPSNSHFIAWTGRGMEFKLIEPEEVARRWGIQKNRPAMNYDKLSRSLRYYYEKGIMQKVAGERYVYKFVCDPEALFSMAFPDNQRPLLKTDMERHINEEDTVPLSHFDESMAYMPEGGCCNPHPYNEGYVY
Chain of ETV5 (P41161 whole entry): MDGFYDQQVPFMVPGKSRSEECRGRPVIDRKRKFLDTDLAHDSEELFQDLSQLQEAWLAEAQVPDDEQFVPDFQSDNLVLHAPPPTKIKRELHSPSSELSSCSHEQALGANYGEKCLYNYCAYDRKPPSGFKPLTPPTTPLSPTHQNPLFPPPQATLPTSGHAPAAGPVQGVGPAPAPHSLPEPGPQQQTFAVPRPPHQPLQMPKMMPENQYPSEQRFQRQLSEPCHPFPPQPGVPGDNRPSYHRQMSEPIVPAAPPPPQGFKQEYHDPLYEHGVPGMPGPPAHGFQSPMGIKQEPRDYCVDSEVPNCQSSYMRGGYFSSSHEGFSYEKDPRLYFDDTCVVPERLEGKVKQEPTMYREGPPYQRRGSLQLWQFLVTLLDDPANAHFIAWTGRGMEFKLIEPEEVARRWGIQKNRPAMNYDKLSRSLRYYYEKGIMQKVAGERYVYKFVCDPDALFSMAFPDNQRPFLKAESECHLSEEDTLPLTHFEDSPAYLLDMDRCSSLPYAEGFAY
Chain of HSF1 (Q00613 whole entry): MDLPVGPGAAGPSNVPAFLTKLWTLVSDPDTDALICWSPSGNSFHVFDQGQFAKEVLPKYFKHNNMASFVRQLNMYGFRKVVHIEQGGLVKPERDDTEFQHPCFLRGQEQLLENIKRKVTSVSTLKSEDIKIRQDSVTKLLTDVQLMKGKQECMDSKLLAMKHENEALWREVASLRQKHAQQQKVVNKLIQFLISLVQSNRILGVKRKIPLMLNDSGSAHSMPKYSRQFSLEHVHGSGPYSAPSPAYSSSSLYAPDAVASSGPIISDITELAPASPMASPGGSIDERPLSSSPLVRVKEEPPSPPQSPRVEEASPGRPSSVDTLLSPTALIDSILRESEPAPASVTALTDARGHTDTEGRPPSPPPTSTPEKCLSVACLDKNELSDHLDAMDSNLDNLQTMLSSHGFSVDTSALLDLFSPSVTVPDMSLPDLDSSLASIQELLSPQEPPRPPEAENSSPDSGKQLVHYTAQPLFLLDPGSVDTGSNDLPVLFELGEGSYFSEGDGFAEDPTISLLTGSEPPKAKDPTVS
Chain of CRX (O43186 whole entry): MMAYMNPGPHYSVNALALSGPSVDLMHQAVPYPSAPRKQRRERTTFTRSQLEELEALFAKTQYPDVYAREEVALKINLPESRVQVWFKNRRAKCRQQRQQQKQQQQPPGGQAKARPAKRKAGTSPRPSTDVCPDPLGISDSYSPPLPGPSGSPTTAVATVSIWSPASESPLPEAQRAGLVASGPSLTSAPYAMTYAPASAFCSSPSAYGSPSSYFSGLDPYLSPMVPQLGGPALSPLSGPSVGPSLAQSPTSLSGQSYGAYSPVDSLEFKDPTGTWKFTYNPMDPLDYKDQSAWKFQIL
Chain of ELF4 (Q99607 whole entry): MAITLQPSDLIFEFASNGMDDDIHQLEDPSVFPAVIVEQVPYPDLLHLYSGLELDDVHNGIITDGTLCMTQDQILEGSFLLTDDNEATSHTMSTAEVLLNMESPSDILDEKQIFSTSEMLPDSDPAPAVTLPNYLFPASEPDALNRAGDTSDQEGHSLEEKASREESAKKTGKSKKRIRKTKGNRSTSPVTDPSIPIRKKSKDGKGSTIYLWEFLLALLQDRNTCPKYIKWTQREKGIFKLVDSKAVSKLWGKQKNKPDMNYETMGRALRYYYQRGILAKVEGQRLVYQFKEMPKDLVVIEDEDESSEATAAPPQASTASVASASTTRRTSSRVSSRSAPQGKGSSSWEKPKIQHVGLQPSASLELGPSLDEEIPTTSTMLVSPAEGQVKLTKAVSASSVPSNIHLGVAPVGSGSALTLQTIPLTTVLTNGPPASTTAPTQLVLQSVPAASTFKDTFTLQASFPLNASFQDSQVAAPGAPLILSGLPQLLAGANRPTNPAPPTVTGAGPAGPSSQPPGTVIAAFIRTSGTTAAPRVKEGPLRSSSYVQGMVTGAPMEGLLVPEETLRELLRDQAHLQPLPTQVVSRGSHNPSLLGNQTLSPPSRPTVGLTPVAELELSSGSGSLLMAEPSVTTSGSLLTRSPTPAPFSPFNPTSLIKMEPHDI

As for TTTAAC, the binding signal is 1.09 fold enrichment (6-mer frequency, TF over GST control) with FEV; 1.12 fold enrichment (6-mer frequency, TF over GST control) with ETV5; 1.22 fold enrichment (6-mer frequency, TF over GST control) with HSF1; 1.23 fold enrichment (6-mer frequency, TF over GST control) with SPIC; 1.14 fold enrichment (6-mer frequency, TF over GST control) with ELF4; 1.13 fold enrichment (6-mer frequency, TF over GST control) in the assay with ELK4. For the same sequence, the binding signal was 1.24 fold enrichment (6-mer frequency, TF over GST control) with ETV2; 1.15 fold enrichment (6-mer frequency, TF over GST control) with ELF3; 1.74 fold enrichment (6-mer frequency, TF over GST control) in the assay with CRX; 1.18 fold enrichment (6-mer frequency, TF over GST control) in the assay with ETV1.

Consider TCCTAT, for which the binding signal in the assay with FEV is 1.41 fold enrichment (6-mer frequency, TF over GST control); with ETV5, 1.47 fold enrichment (6-mer frequency, TF over GST control); in the assay with HSF1, 1.41 fold enrichment (6-mer frequency, TF over GST control); in the assay with SPIC, 1.68 fold enrichment (6-mer frequency, TF over GST control); with ELF4 it was 1.46 fold enrichment (6-mer frequency, TF over GST control); in the assay with ELK4 it was 1.49 fold enrichment (6-mer frequency, TF over GST control). Also, the binding signal is 1.56 fold enrichment (6-mer frequency, TF over GST control) with ETV2; 1.74 fold enrichment (6-mer frequency, TF over GST control) with ELF3; 1.68 fold enrichment (6-mer frequency, TF over GST control) with CRX; 1.57 fold enrichment (6-mer frequency, TF over GST control) in the assay with ETV1.

As for ATTGAT, the binding signal in the assay with FEV was 1.25 fold enrichment (6-mer frequency, TF over GST control); with ETV5, 1.2 fold enrichment (6-mer frequency, TF over GST control); in the assay with HSF1, 1.37 fold enrichment (6-mer frequency, TF over GST control); with SPIC, 1.42 fold enrichment (6-mer frequency, TF over GST control); with ELF4, 1.32 fold enrichment (6-mer frequency, TF over GST control); with ELK4 it was 1.38 fold enrichment (6-mer frequency, TF over GST control). In addition, the binding signal with ETV2 was 1.3 fold enrichment (6-mer frequency, TF over GST control); with ELF3, 1.22 fold enrichment (6-mer frequency, TF over GST control); in the assay with CRX, 1.46 fold enrichment (6-mer frequency, TF over GST control); with ETV1, 1.39 fold enrichment (6-mer frequency, TF over GST control).

Turning to TTCTCA, the binding signal in the assay with FEV was 1.3 fold enrichment (6-mer frequency, TF over GST control); with ETV5, 1.33 fold enrichment (6-mer frequency, TF over GST control); in the assay with HSF1, 1.65 fold enrichment (6-mer frequency, TF over GST control); with SPIC, 1.5 fold enrichment (6-mer frequency, TF over GST control); in the assay with ELF4 it was 1.27 fold enrichment (6-mer frequency, TF over GST control); in the assay with ELK4, 1.34 fold enrichment (6-mer frequency, TF over GST control). In addition, the binding signal is 1.32 fold enrichment (6-mer frequency, TF over GST control) in the assay with ETV2; 1.39 fold enrichment (6-mer frequency, TF over GST control) with ELF3; 1.34 fold enrichment (6-mer frequency, TF over GST control) in the assay with CRX; 1.35 fold enrichment (6-mer frequency, TF over GST control) with ETV1.

For the sequence GTACTT, the binding signal was 2.21 fold enrichment (6-mer frequency, TF over GST control) with FEV; 1.95 fold enrichment (6-mer frequency, TF over GST control) with ETV5; 1.35 fold enrichment (6-mer frequency, TF over GST control) with HSF1; 1.86 fold enrichment (6-mer frequency, TF over GST control) with SPIC; 1.86 fold enrichment (6-mer frequency, TF over GST control) in the assay with ELF4; 1.78 fold enrichment (6-mer frequency, TF over GST control) with ELK4. In addition, the binding signal with ETV2 is 1.88 fold enrichment (6-mer frequency, TF over GST control); with ELF3, 2.04 fold enrichment (6-mer frequency, TF over GST control); with CRX, 1.6 fold enrichment (6-mer frequency, TF over GST control); in the assay with ETV1, 2.05 fold enrichment (6-mer frequency, TF over GST control).

Consider ATGACA, for which the binding signal with FEV was 1.22 fold enrichment (6-mer frequency, TF over GST control); with ETV5, 1.29 fold enrichment (6-mer frequency, TF over GST control); with HSF1 it was 1.09 fold enrichment (6-mer frequency, TF over GST control); with SPIC, 1.14 fold enrichment (6-mer frequency, TF over GST control); with ELF4, 1.32 fold enrichment (6-mer frequency, TF over GST control); in the assay with ELK4, 1.19 fold enrichment (6-mer frequency, TF over GST control). Also, the binding signal with ETV2 is 1.19 fold enrichment (6-mer frequency, TF over GST control); in the assay with ELF3 it was 1.33 fold enrichment (6-mer frequency, TF over GST control); with CRX, 1.09 fold enrichment (6-mer frequency, TF over GST control); with ETV1 it was 1.28 fold enrichment (6-mer frequency, TF over GST control).

In the case of TAATAT, the binding signal with FEV is 1.25 fold enrichment (6-mer frequency, TF over GST control); with ETV5 it was 1.26 fold enrichment (6-mer frequency, TF over GST control); with HSF1, 1.58 fold enrichment (6-mer frequency, TF over GST control); with SPIC, 1.16 fold enrichment (6-mer frequency, TF over GST control); in the assay with ELF4 it was 1.28 fold enrichment (6-mer frequency, TF over GST control); in the assay with ELK4 it was 1.37 fold enrichment (6-mer frequency, TF over GST control). The binding signal is 1.31 fold enrichment (6-mer frequency, TF over GST control) with ETV2; 1.25 fold enrichment (6-mer frequency, TF over GST control) with ELF3; 2.01 fold enrichment (6-mer frequency, TF over GST control) with CRX; 1.27 fold enrichment (6-mer frequency, TF over GST control) with ETV1.

Turning to CATATA, the binding signal was 1.08 fold enrichment (6-mer frequency, TF over GST control) in the assay with FEV; 1.09 fold enrichment (6-mer frequency, TF over GST control) in the assay with ETV5; 1.03 fold enrichment (6-mer frequency, TF over GST control) with HSF1; 1.14 fold enrichment (6-mer frequency, TF over GST control) with SPIC; 1.11 fold enrichment (6-mer frequency, TF over GST control) with ELF4; 1.07 fold enrichment (6-mer frequency, TF over GST control) with ELK4. Further, the binding signal was 1.17 fold enrichment (6-mer frequency, TF over GST control) with ETV2; 1.07 fold enrichment (6-mer frequency, TF over GST control) with ELF3; 1.09 fold enrichment (6-mer frequency, TF over GST control) in the assay with CRX; 1.06 fold enrichment (6-mer frequency, TF over GST control) with ETV1.
